Measured values published in PubChem BioAssay (EPA / NIEHS).
Inconclusive results are not listed. Calls of active or inactive are those of the source. How the source made its calls: active means hit-call score of the fitted dose curve at least 0.9, where 1 is the maximum; inconclusive means response in the unintended direction; inactive means score below 0.9.

Biological target: human Vitamin D Receptor (VDR), VDR (gene 7421) (UniProt P11473)
Assay: ATG_VDR_TRANS: Attagene TRANS-FACTORIAL HepG2 Assay for human Vitamin D Receptor (VDR) (AID 2283022)
Outline: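 Transactivation by an exogenous VDR-Gal4 chimera in transiently transfected HepG2 cells was measured as reporter transcript level 24 hours after chemical treatment. RT-PCR products were analysed by capillary electrophoresis and fitted in the positive direction relative to DMSO.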

Sequence of human Vitamin D Receptor (VDR), VDR (gene 7421) (P11473 whole entry, looked up): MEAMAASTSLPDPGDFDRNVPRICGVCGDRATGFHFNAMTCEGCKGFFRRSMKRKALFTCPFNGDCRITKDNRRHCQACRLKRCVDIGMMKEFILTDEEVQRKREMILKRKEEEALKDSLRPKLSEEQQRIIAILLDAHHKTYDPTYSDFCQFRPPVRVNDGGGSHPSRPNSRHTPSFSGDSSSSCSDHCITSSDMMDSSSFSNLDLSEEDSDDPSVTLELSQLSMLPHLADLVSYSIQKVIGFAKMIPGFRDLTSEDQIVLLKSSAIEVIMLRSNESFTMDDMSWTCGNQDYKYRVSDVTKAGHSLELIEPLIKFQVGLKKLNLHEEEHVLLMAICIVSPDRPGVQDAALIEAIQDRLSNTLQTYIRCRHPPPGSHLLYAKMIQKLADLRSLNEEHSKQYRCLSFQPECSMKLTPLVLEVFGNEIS

outcome, inactive:
CCNCCO
Nc1c(S(=O)(=O)O)cc(Br)c2c1C(=O)c1ccccc1C2=O
CCCCCCCCC=CCCCCCCCC1=NCCN1CCO
CCCC(O)C(O)CO (stereo not drawn)
OCc1cccc(Oc2ccccc2)c1
N[C@@H](Cc1cc(I)c(Oc2cc(I)c(O)c(I)c2)c(I)c1)C(=O)O
CC(C)(C)OC(=O)c1ccc(O)cc1
O=Cc1ccccc1S(=O)(=O)O
CC(C)C(OC(=O)c1ccccc1)C(C)(C)COC(=O)c1ccccc1 (stereo not drawn)
CC1C2CC(CC2C2CCCC(O)C2)C1(C)C (stereo not drawn)
CC(C)OCCO
C=C(C)[C@@H]1CC=C(C)C(=O)C1
O=C(O)CCCCCCCCC(=O)O
O=[N+]([O-])c1ccc(O)cc1C(F)(F)F
COc1ccc(N)c([N+](=O)[O-])c1
CC(=O)O[C@@H]1CC2CCC1(C)C2(C)C (stereo partly drawn)
O=C(O)CNc1ccccc1
CS(=O)(=O)c1ccc(Cl)cc1
CCc1cc(C(C)(C)C)c(O)c(C(C)(C)C)c1
C=CCOC(=O)CCCCCC
CC1=NN(c2ccc(S(=O)(=O)O)cc2)C(=O)C1
CN1C(=O)c2ccccc2C1=O
C=CC(C)C#N (stereo not drawn)
CCCC(=O)OC(C)(C)Cc1ccccc1
OCC(O)c1ccccc1 (stereo not drawn)
CCCCC(CC)C(=O)OC(C)C (stereo not drawn)
COCCOC(=O)c1ccccc1C(=O)OCCOC
Nc1ccc2cc(S(=O)(=O)O)cc(O)c2c1N=Nc1ccccc1C(F)(F)F
